Experimental data: PubChem BioAssay (NCI)
Compounds without any hit were thinned out: in the full panel of roughly 83,000, 20% have a hit.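 The endpoint reported here, percent growth, reads 100 for growth as untreated, 0 for no net growth and -100 for all cells dead.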 Active and inactive are the calls of the source. How the source made its calls: active means growth percent below 10; inactive means the rest.

Legend:
Experiment in all cases: NCI-60 one-dose screen, 48 h (100 = growth as untreated, 0 = no growth, -100 = all killed)
Conditions in all cases: 10 µM
[1] = system: NCI-H23 lung
[2] = system: NCI-H226 lung
[3] = system: NCI-H322M lung
[4] = system: HOP-62 NSCLC
[5] = system: NCI-H460 lung
[6] = system: NCI-H522 lung
[7] = system: A549/ATCC NSCLC
[8] = system: 786-0 renal
[9] = system: COLO 205 colon
[10] = system: DU-145 prostate

Measured: growth

CCCC#CCN(CC)CC
inactive: [1] 111% | [2] 107% | [3] 108% | [4] 117% | [5] 107% | [6] 97.6% | [7] 93.8% | [8] 100% | [9] 110% | [10] 123%

CSc1nc(=O)n(Cc2ccc(F)cc2)c(=O)n1Cc1ccc(C)cc1
inactive: [1] 101% | [2] 101% | [3] 112% | [4] 101% | [5] 105% | [6] 110% | [7] 88.5% | [8] 100% | [9] 94.6% | [10] 107%

COc1ccc2c(c1)N(CCO)C1=C(C(=O)OC1)C2c1ccccc1 (centres undefined)
active: [5] 9.29% | [6] -24.9% | [9] 8.42%
inactive: [1] 35.1% | [2] 36.3% | [3] 41.7% | [4] 24% | [7] 46.6% | [8] 37.9% | [10] 16.4%

COc1ccc(-c2cc(/C=C3\C(=O)Nc4ccc(OC)cc43)[nH]n2)cc1
inactive: [1] 67.1% | [2] 69.8% | [3] 53.9% | [4] 50.7% | [5] 16.4% | [6] 11.1% | [7] 40.6% | [8] 65.3% | [9] 13% | [10] 40.4%

COc1cc(CNc2ccccc2C(=O)N2CCN(C(=O)c3cc(-c4cc(OC)c(OC)c(OC)c4)n4nc(-c5ccccc5)cc4n3)CC2)cc(OC)c1OC
inactive: [1] 61.7% | [2] 76.5% | [3] 43.7% | [4] 53.9% | [5] 11.7% | [7] 37.8% | [8] 50.8% | [9] 46.8% | [10] 67.7%
active: [6] 7.02%

Clc1ccc(/C=C2\CCCC3=C2N=C2SC=NN2C3c2ccc(Cl)cc2)cc1 (centres undefined)
inactive: [1] 94.8% | [2] 107% | [3] 96.2% | [4] 112% | [5] 97.2% | [6] 106% | [7] 88.6% | [8] 103% | [9] 113% | [10] 98.3%

COc1ccc(/C(=C2\O[C@@H]([C@H]3COC(C)(C)O3)[C@H]3OC(C)(C)O[C@@H]23)c2cc(OC)c(OC)c(OC)c2)cc1O
inactive: [1] 72.3% | [2] 108% | [3] 34.8% | [4] 48.5% | [5] 79.4% | [6] 43.4% | [7] 84.2% | [8] 101% | [9] 121% | [10] 34.8%

COc1ccc(Cl)cc1C(=O)Nc1nc2ccc(Cl)cc2s1
inactive: [1] 90.5% | [2] 89.2% | [3] 85.6% | [4] 89.4% | [5] 93.7% | [6] 99.4% | [7] 76.7% | [8] 75.8% | [9] 82.8% | [10] 94.9%

CC12O[C@H](C[C@@H](OC(=O)c3ccccc3)[C@H]1O)n1c3ccccc3c3c4c(c5c6ccccc6n2c5c31)C(=O)NC4=O
inactive: [1] 56.9% | [2] 32.3% | [3] 83.1% | [4] 33.4% | [5] 79.6% | [6] 66.7% | [7] 50.9% | [8] 78.7% | [9] 46.8% | [10] 58.2%

CCC(=O)N1C/C(=C/c2ccc(Cl)cc2)C(=O)/C(=C/c2ccc(Cl)cc2)C1
active: [1] -25.6% | [2] -53.9% | [3] -16.6% | [4] -53% | [5] -13.8% | [6] -58.7% | [7] -26.7% | [8] -69% | [9] -76.5% | [10] -41.6%

O=C(Nc1ccncc1)C(=O)c1cn(S(=O)(=O)c2cccc(Cl)c2)c2ccccc12
inactive: [1] 54.2% | [2] 77.9% | [3] 102% | [4] 79.3% | [5] 82.2% | [6] 32.1% | [7] 75.5% | [8] 72.8% | [9] 117% | [10] 83.9%

Cc1nc2oc3ccccc3c(=O)c2cc1C(=O)NCc1ccccc1
inactive: [1] 85.9% | [2] 105% | [3] 76.2% | [4] 90.5% | [5] 32.2% | [6] 86.4% | [7] 68.9% | [8] 61.5% | [9] 39.9% | [10] 77%

COc1ccc(OC)c(/C=C/c2nnc(Nc3ccc(Cl)cc3)o2)c1
inactive: [1] 87.8% | [2] 56.1% | [3] 58.6% | [4] 35.3% | [5] 15.5% | [6] 92.9% | [7] 40.2% | [8] 27.9% | [9] 74.2% | [10] 78.9%

CCCC1(CC(=O)O)OCCc2c1[nH]c1ccccc21 (centres undefined)
inactive: [1] 93.4% | [2] 98.4% | [3] 109% | [4] 107% | [5] 109% | [6] 37.2% | [7] 99.3% | [8] 103% | [10] 114%
